From PubChem BioAssay (NCI)
Where “and” joins values, the source holds several entries; their conditions need not be identical. Identical values can stand only once. The panel holds about 79,000 compounds, 15% with a hit somewhere; the sample as a whole holds those more often. Calls of active or inactive are those of the source. Cut-off read from the data, not from the text of the source: active = growth inhibition above about 70%; inactive = the rest.

Key:
[1] = NCI Yeast Anticancer Drug Screen. Data for the wt2 strain (AID 169);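 note: 0% = growth of vehicle-treated yeast cultures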; settings: S. cerevisiae wt2 strain growth inhibition, active compounds read high
Procedure, shortened: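 Treated yeast vs. vehicle-treated yeast: growth inhibition determined.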

[2] = NCI Yeast Anticancer Drug Screen. Data for the mlh1 strain (AID 171);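 note: 0% = growth of vehicle-treated control cultures of the same strain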; settings: S. cerevisiae mlh1 strain growth inhibition, active compounds read high
Procedure, shortened: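 A yeast strain with a defined genetic lesion serves as the test organism. Cultures receive compound or vehicle, and growth is measured.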

[3] = NCI Yeast Anticancer Drug Screen. Data for the sgs1 strain (AID 173);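 note: 0% = growth of vehicle-only control cultures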; settings: S. cerevisiae sgs1 mutant, active compounds read high
Procedure, shortened: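 A genetically defined yeast mutant is incubated with the test compound, and its growth is compared to that of the same strain given vehicle.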

[4] = NCI Yeast Anticancer Drug Screen. Data for the mlh1 rad18 strain (AID 175); settings: S. cerevisiae mlh1 rad18 strain growth inhibition, active compounds read high
Procedure, shortened: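 Steps: expose repair-defective yeast to compound; measure growth; express inhibition against vehicle-treated controls.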

[5] = NCI Yeast Anticancer Drug Screen. Data for the rad18 strain (AID 177); settings: S. cerevisiae rad18 mutant growth inhibition, active compounds read high
Procedure, shortened: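 Measured value is growth inhibition of a yeast strain bearing a DNA repair alteration, referenced to vehicle-treated cells.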

[6] = NCI Yeast Anticancer Drug Screen. Data for the rad52 strain (AID 147);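 note: 0% = growth of vehicle-treated control cultures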; settings: S. cerevisiae rad52 mutant growth inhibition, active compounds read high
Procedure, shortened: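 Here a repair-compromised yeast strain receives each compound; its growth is then quantified and normalised to vehicle-only controls.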

[7] = NCI Yeast Anticancer Drug Screen. Data for the wt1 strain (AID 149);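 note: 0% = growth of vehicle-treated wt1 cultures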; settings: S. cerevisiae wt1 strain (SPY 50644) growth inhibition, active compounds read high
Procedure, shortened: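 Readout: yeast growth inhibition, normalised to vehicle controls, in the wt1 strain exposed to test compounds.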

[8] = NCI Yeast Anticancer Drug Screen. Data for the rad50EPP+ strain (AID 151);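 note: 0% = growth of vehicle-treated control cultures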; settings: S. cerevisiae rad50 mutant strain, active compounds read high
Procedure, shortened: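 Read-out is yeast growth inhibition relative to vehicle; cells used were the rad50EPP+ strain.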

[9] = NCI Yeast Anticancer Drug Screen. Data for the mgt1 strain (AID 153); settings: S. cerevisiae mgt1 mutant growth inhibition, active compounds read high
Procedure, shortened: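 Measured: inhibition of mgt1 yeast growth by compound, normalized to vehicle-treated cultures.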

[10] = NCI Yeast Anticancer Drug Screen. Data for the rad50 strain (AID 155);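 note: 0% = growth of vehicle-only cultures of the same strain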; settings: S. cerevisiae rad50 strain growth inhibition, active compounds read high
Procedure, shortened: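 Compounds were tested on a yeast strain with an engineered DNA damage repair alteration; the reported value is growth inhibition normalised to vehicle treatment.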

[11] = NCI Yeast Anticancer Drug Screen. Data for the mec2-1 strain (AID 157); settings: S. cerevisiae mec2-1 strain, active compounds read high
Procedure, shortened: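 Using mec2-1 yeast: add compound, measure growth, express inhibition versus vehicle-treated cultures.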

[12] = NCI Yeast Anticancer Drug Screen. Data for the rad14 strain (AID 159);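 note: 0% = growth of vehicle-treated control cultures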; settings: S. cerevisiae rad14 strain growth inhibition, active compounds read high
Procedure, shortened: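 Compound-treated yeast with a defined DNA-repair lesion; growth inhibition normalised to vehicle-treated cultures.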

[13] = NCI Yeast Anticancer Drug Screen. Data for the sgs1 mgt1 strain (AID 161);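 note: 0% = growth of cultures given vehicle only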; settings: S. cerevisiae sgs1 mgt1 strain, active compounds read high
Procedure, shortened: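 Compounds are added to genetically altered yeast, and growth is compared with cultures given vehicle alone to give percent inhibition.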

[14] = NCI Yeast Anticancer Drug Screen. Data for the CLN2oe strain (AID 163);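 note: 0% = growth of vehicle-only control cultures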; settings: S. cerevisiae CLN2oe strain, active compounds read high
Procedure, shortened: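 Whole-cell yeast growth assay. A strain engineered for altered cell-cycle control received compound, and inhibition relative to vehicle-treated cultures was recorded.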

[15] = NCI Yeast Anticancer Drug Screen. Data for the cln2 rad14 strain (AID 165);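 note: 0% = growth equal to vehicle treated cultures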; settings: S. cerevisiae cln2 rad14 strain, active compounds read high
Procedure, shortened: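 Yeast strain cln2 rad14, bearing defects in cell cycle control and DNA repair, serves as the test system; values reflect growth inhibition compared with vehicle.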

[16] = NCI Yeast Anticancer Drug Screen. Data for the bub3 strain (AID 167); settings: S. cerevisiae bub3 mutant strain, active compounds read high
Procedure, shortened: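 Growth of a checkpoint-deficient yeast mutant is measured after compound exposure. Values represent inhibition relative to vehicle.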

[17] = at 5.0 µM (retest, dose inferred, filed as 0.5)
[18] = at 50.0 µM (retest, dose inferred, filed as 5.0)

Measured: growth inhibition

COC1=C(N)C(=O)c2nc(-c3nc(C(=O)O)c(C)c(-c4ccc(OC)c(OC)c4O)c3N)ccc2C1=O
active: [1]; at 1.2 µM 91% | [1]; at 3.7 µM 97% | [1]; at 11.0 µM 97% | [1]; at 33.0 µM 98% | [1]; at 100.0 µM 97% | [2]; at 1.2 µM 95% | [2]; at 3.7 µM 98% | [2]; at 11.0 µM 98% | [2]; at 33.0 µM 98% | [2]; at 100.0 µM 97% | [3]; at 1.2 µM 95% | [3]; at 3.7 µM 97% | [3]; at 11.0 µM 98% | [3]; at 33.0 µM 98% | [3]; at 100.0 µM 97% | [4]; [17] 97% and 99% | [4]; [18] 97% and 98% | [4]; at 50.0 µM 93% and 92.5% | [5]; at 1.2 µM 96% | [5]; at 3.7 µM 98% | [5]; at 11.0 µM 98% | [5]; at 33.0 µM 97% | [5]; at 100.0 µM 97%

CN(C)/C=C/c1nnc([N+](=O)[O-])s1
active: [6]; at 100.0 µM 98% | [7]; at 100.0 µM 98% | [8]; at 100.0 µM 96% | [9]; at 100.0 µM 98% | [10]; at 33.0 µM 94% | [10]; [18] 90% | [10]; at 50.0 µM 95% | [10]; at 100.0 µM 97% | [11]; at 50.0 µM 76.2% | [11]; at 100.0 µM 90% | [12]; at 33.0 µM 79% | [12]; at 100.0 µM 99% | [13]; [18] 80% | [13]; at 50.0 µM 94% | [14]; at 100.0 µM 97% | [16]; [18] 77% | [16]; at 50.0 µM 96% | [16]; at 100.0 µM 98% | [1]; at 100.0 µM 98% | [2]; at 100.0 µM 99% | [3]; at 100.0 µM 98% | [4]; [18] 77% | [4]; at 50.0 µM 89.8% | [5]; at 100.0 µM 97%
inactive: [6]; at 1.2 µM -2% | [6]; at 3.7 µM -3% | [6]; at 11.0 µM 5% | [6]; at 33.0 µM 28% | [7]; at 1.2 µM -7% | [7]; at 3.7 µM -8% | [7]; at 11.0 µM -10% | [7]; at 33.0 µM -1% | [8]; at 1.2 µM 1% | [8]; at 3.7 µM 12% | [8]; at 11.0 µM 35% | [8]; at 33.0 µM 65% | [9]; at 1.2 µM -7% | [9]; at 3.7 µM -5% | [9]; at 11.0 µM -5% | [9]; at 33.0 µM -5% | [10]; at 1.2 µM -8% | [10]; at 3.7 µM -3% | [10]; [17] -144% | [10]; at 11.0 µM 49% | [11]; at 1.2 µM 4% | [11]; at 3.7 µM 0% | [11]; [17] -48% | [11]; at 11.0 µM -6% | [11]; at 33.0 µM 1% | [11]; [18] 4% | [12]; at 1.2 µM -4% | [12]; at 3.7 µM 2% | [12]; at 11.0 µM 28% | [13]; [17] -63% | [14]; at 1.2 µM -2% | [14]; at 3.7 µM -3% | [14]; at 11.0 µM -2% | [14]; at 33.0 µM 9% | [15]; [17] -63% | [15]; [18] -23% | [15]; at 50.0 µM 28.6% | [16]; at 1.2 µM -5% | [16]; at 3.7 µM -2% | [16]; [17] -65% | [16]; at 11.0 µM -3% | [16]; at 33.0 µM 6% | [1]; at 1.2 µM -1% | [1]; at 3.7 µM -1% | [1]; at 11.0 µM -2% | [1]; at 33.0 µM 7% | [2]; at 1.2 µM 5% | [2]; at 3.7 µM -8% | [2]; at 11.0 µM -1% | [2]; at 33.0 µM 41% | [3]; at 1.2 µM -2% | [3]; at 3.7 µM -4% | [3]; at 11.0 µM -1% | [3]; at 33.0 µM 24% | [4]; [17] -115% | [5]; at 1.2 µM 0% | [5]; at 3.7 µM 5% | [5]; at 11.0 µM 21% | [5]; at 33.0 µM 56%

CCN(CC)CCOc1cc(C)c2cc(Cc3ccccc3)ccc2n1
inactive: [6]; at 1.2 µM -1% | [6]; at 3.7 µM 2% | [6]; at 11.0 µM 2% | [6]; at 33.0 µM 18% | [7]; at 1.2 µM 0% | [7]; at 3.7 µM 1% | [7]; at 11.0 µM -1% | [7]; at 33.0 µM 3% | [8]; at 1.2 µM 0% | [8]; at 3.7 µM 0% | [8]; at 11.0 µM 3% | [8]; at 33.0 µM 7% | [8]; at 100.0 µM 31% | [9]; at 1.2 µM 2% | [9]; at 3.7 µM 5% | [9]; at 11.0 µM 10% | [9]; at 33.0 µM 35% | [10]; at 1.2 µM -40% | [10]; at 3.7 µM -2% | [10]; [17] 7% | [10]; at 11.0 µM -1% | [10]; at 33.0 µM 13% | [10]; [18] 57% | [11]; at 1.2 µM -2% | [11]; at 3.7 µM -3% | [11]; [17] -2% | [11]; at 11.0 µM 1% | [11]; at 33.0 µM 17% | [11]; [18] 8% | [12]; at 1.2 µM 4% | [12]; at 3.7 µM 16% | [12]; at 11.0 µM 25% | [12]; at 33.0 µM 36% | [13]; [17] 5% | [13]; [18] 47% | [14]; at 1.2 µM -4% | [14]; at 3.7 µM -9% | [14]; at 11.0 µM 0% | [14]; at 33.0 µM 15% | [14]; at 100.0 µM 52% | [15]; [17] 2% | [15]; [18] -5% | [15]; at 50.0 µM 53.9% | [16]; at 1.2 µM 2% | [16]; at 3.7 µM 1% | [16]; [17] 2% | [16]; at 11.0 µM 9% | [16]; at 33.0 µM 38% | [16]; [18] 13% | [1]; at 1.2 µM -1% | [1]; at 3.7 µM -2% | [1]; at 11.0 µM 2% | [1]; at 33.0 µM 13% | [2]; at 1.2 µM 0% | [2]; at 3.7 µM 1% | [2]; at 11.0 µM 11% | [2]; at 33.0 µM 28% | [3]; at 1.2 µM 0% | [3]; at 3.7 µM 3% | [3]; at 11.0 µM 12% | [3]; at 33.0 µM 35% | [4]; [17] 5% | [4]; [18] 28% | [5]; at 1.2 µM 3% | [5]; at 3.7 µM 15% | [5]; at 11.0 µM 28% | [5]; at 33.0 µM 65%
active: [6]; at 100.0 µM 82% | [7]; at 100.0 µM 71% | [9]; at 100.0 µM 98% | [10]; at 50.0 µM 88.2% | [10]; at 100.0 µM 92% | [11]; at 50.0 µM 82.7% | [11]; at 100.0 µM 84% | [12]; at 100.0 µM 99% | [13]; at 50.0 µM 96% | [16]; at 50.0 µM 88.2% | [16]; at 100.0 µM 81% | [1]; at 100.0 µM 94% | [2]; at 100.0 µM 94% | [3]; at 100.0 µM 96% | [4]; at 50.0 µM 96% | [5]; at 100.0 µM 99%
